Data on 40 compounds can be found in PubChem BioAssay (Tox21).

Records with an inconclusive call do not appear. A call without a number means that no potency is given here. Values without a mark were called inactive. Active and inactive are the calls of the source. Calls come from the whole dose curve; as a rule, active = well fitted cell-killing curve with a large enough effect in the repeat runs; inconclusive = weak or mixed curves, or effect the other way; inactive = flat fitted curve, though single readings scatter.

The experiment in a line: qHTS assay to identify small molecule agonists of the sonic hedgehog signaling (Shh) pathway - cell viability counter screen (AID 1259366). Note: nearly all actives have a fitted effect of over 50% in size. As to conditions: NIH/3T3 Gli1-Luc viability, CellTiter-Fluor, 24 h; series mostly up to 92.4 µM. The text has this:
National Center for Advancing Translational Sciences [NCATS]
NIH Chemical Genomics Center [NCGC]
U.S. Environmental Protection Agency [EPA]
National Institutes of Environmental Health Sciences [NIEHS]
National Toxicology Program [NTP]
U.S. Food and Drug Administration [FDA]
The sonic hedgehog (Shh) pathway is essential for normal embryonic development. Dysregulation of the Shh pathway can cause severe developmental defects in organs. Therefore chemicals that interfere with the pathway are potential developmental toxicants. A cell line designated 3T3Gli1-Luc (DMB/OARSA/CFSAN/FDA, Laurel, MD), a NIH/3T3 derived clone containing stably integrated Gli1-Luc reporter is used to detect chemical interference of the Shh pathway, by changes in the expression of the firefly Luc gene under the control of the Gli1 transcriptional response element. This cell line was used to screen Tox21 libraries for identifying and prioritizing the potential developmental toxicants that interfere Shh pathway. The cytotoxicity of the compounds was tested in parallel by measuring the cell viability using CellTiter-Fluor assay system (Promega, Madison, WI) in the same wells.
Tox21 Assay Protocol Summary:
3T3 Gli1-Luc cells were dispensed at 2,000 per well in 5uL of culture medium into white solid bottom 1536-well plates (Greiner Bio-One, Monroe, NC) using a Multidrop Combi (Thermo Scientific, Waltham, MA) dispenser. The assay plates were incubated at 37 C and 5% CO2 for 4hr, and then 23nL of compounds dissolved in DMSO and positive control were transferred using a Pintool station (Wako, San Diego, CA). The assay plates were incubated at 37C and 5% CO2 for 24hr. For viability read, after 23hr of compound treatment, 1uL of CellTiter-Fluor reagent (Promega Corporation, Madison, WI) was added to each well of the assay plates using Flying Reagent Dispenser (FRD, Aurora Discovery, San Diego, CA) and incubated the assay plates at 37C for 1hr. The fluorescence signal was quantified using a ViewLux plate reader (Perkin Elmer, Shelton, CT).
For orientation: qHTS replaces the single test concentration by a dilution series.
Consider `CCCC[C@H]1CN(CC2CCOCC2)C(=O)OC12CCN(C1(C)CCN(C(=O)c3c(C)ncnc3C)CC1)CC2`, for which the Potency result is “inactive”.
`COc1ccc(OC)c(OC)c1`: the Potency entry is “inactive”.
Same read-out and setting: to `Cc1ccc(O)c([C@H](CCN(C(C)C)C(C)C)c2ccccc2)c1` belongs “inactive”; to `CCN(CC)CCOc1ccc2c(c1)C(=O)c1cc(OCCN(CC)CC)ccc1-2`, “inactive”; to `CC(C)NCC(O)c1cc(O)cc(O)c1` (stereo not given), “inactive”.
Take `CNS(=O)(=O)Cc1ccc2[nH]cc(CCN(C)C)c2c1`: the Potency entry was “inactive”.
Same read-out and setting: to `O=C(O)C(c1ccc(Cl)cc1)c1ccc(Cl)cc1` belongs “inactive”.
Consider `O=C(C(=O)c1ccc(Br)cc1)c1ccc(Br)cc1`, for which the viability change, negative = cytotoxic is 7.56% [at 19 µM].
Regarding `CC(C)(Oc1ccc(Cl)cc1)C(=O)OCCCOC(=O)C(C)(C)Oc1ccc(Cl)cc1`, the Potency entry was “inactive”.
Regarding `COC(=O)CSc1cc(N=c2sc(=O)n3n2CCCC3)c(F)cc1Cl`, the Potency entry was “inactive”.
For `CCCCOC(=O)/C=C\C(=O)OCCCC`, the Potency result is “inactive”.
Consider `COc1ccccc1OC(=O)Oc1ccccc1OC`, for which the Potency entry was “inactive”.
For the compound `CC(C)CCCCCCOC(=O)c1ccc(C(=O)OCCCCCCC(C)C)c(C(=O)OCCCCCCC(C)C)c1`, the Potency result is “inactive”.
The same measure, in the same setting: to `CCCCC(CC)(CO)CO` belongs “inactive”; to `COC(Cc1ccccc1)OC`, “inactive”.
Take `CC1=CCC(C(C)C)C=C1` (stereo not given): the Potency result is “inactive”.
Turning to `CCC(=O)OC(C)(C)C1CC=C(C)CC1` (stereo not given), the Potency result was “inactive”.
The same measure, in the same setting: the same measure for `O=C1[C@H](CC[C@H](O)c2ccc(F)cc2)[C@@H](c2ccc(O)cc2)N1c1ccc(F)cc1`: “inactive”.
On the same count and under the same terms, to `NCc1ccccc1` belongs “inactive”; to `O=c1c2ccccc2nnn1CCl`, “inactive”.
Regarding `CC(=O)Nc1ccc(/C=N/NC(N)=S)cc1`, the Potency result is “inactive”.
As for `Cn1c(NCCN(CCO)CCCc2ccc([N+](=O)[O-])cc2)cc(=O)n(C)c1=O`, the Potency entry is “inactive”.
Still for that read-out and setting: to `CC(=O)c1c(C)c([N+](=O)[O-])c(C(C)(C)C)c([N+](=O)[O-])c1C` belongs “inactive”.
For the compound `Cc1ccc(C(N)=O)cc1N`, the Potency result was “inactive”.
The same measure, in the same setting: the same measure for `CC(C)NCC(O)COc1ccc(CC(N)=O)cc1` (stereo not given): “inactive”; for `CC(C)CCCC(C)CCO` (stereo not given): “inactive”.
Take `Cc1ccc(C(=O)C(C)CN2CCCCC2)cc1` (stereo not given): the Potency result is “inactive”.
In the case of `CCN(CC)C(C)CN1c2ccccc2Sc2ccccc21` (stereo not given), the Potency result was “inactive”.
Turning to `OC(CCN1CCCCC1)(c1ccccc1)C1CCCCC1` (stereo not given), the Potency result was “inactive”.
Consider `CCCCCCCCCCCCCCCCCBr`, for which the viability change, negative = cytotoxic is -1.63% [at 19 µM].
Take `CC(=O)N(CC(=O)N(C)C)c1ccccc1`: the Potency entry is “inactive”.
`O=C(O)Cc1sc(-c2ccccc2)nc1-c1ccc(Cl)cc1`: the Potency entry was “inactive”.
Still for that read-out and setting: the same measure for `CC(=O)CC(=O)c1ccccc1`: “inactive”; for `CCOC(=O)C1=NN(c2ccccc2)C(=O)C1`: “inactive”; for `CCOC(=O)CC(C)C`: “inactive”.
For the compound `O=C(O)c1cn(C2CC2)c2cc(Cl)c(F)cc2c1=O`, the Potency result was “inactive”.
As for `Oc1ccc2c(c1)OCO2`, the Potency entry is “inactive”.
Regarding `CC(C)(C)c1ccc(S)cc1`, the Potency result was “inactive”.
With `CCCCCCCCCCCCCCCBr`, the Potency result is “inactive”.
Consider `O=C(NN1CCCC1)NS(=O)(=O)c1ccc(Cl)cc1`, for which the Potency entry was “inactive”.
